Vif-A3G inh – inhibitors of Vif-APOBEC3G interaction | HeLa A3G-eYFP + Vif (tagged APOBEC3G with the HIV-1 protein that degrades it), YFP fluorescence, overnight | Q9HC16 | Potency, µM (top dose mostly 46.1 µM), for the others: at the highest dose activity, negative = active, hits mostly inhibitors | 410,000 compounds, 0.076% hits; also: potency is read from the fitted curve at half-maximal effect; % is scaled to controls: 0 for no effect and ±100 for the full control effect; nearly all actives have a fitted effect of over 60% in size
Target sequence (Q9HC16 whole entry, looked up): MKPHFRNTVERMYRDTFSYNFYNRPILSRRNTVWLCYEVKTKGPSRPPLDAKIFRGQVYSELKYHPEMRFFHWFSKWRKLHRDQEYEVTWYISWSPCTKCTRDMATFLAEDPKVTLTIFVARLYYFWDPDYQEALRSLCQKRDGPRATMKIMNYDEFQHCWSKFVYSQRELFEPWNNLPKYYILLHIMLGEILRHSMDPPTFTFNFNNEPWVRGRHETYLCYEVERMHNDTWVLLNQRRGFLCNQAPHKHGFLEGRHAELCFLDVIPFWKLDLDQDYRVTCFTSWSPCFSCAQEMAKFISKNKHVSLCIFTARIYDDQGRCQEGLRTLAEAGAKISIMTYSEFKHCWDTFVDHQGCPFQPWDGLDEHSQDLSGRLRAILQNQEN
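Read-out is eYFP fluorescence (Ex 488/Em 500-530) from Vif-expressing HeLa A3G-eYFP cells; more signal means A3G escaped Vif-mediated degradation. Cells plated overnight, compound pinned in, incubated overnight at 37 deg C.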
LDHA block – LDHA (human) enzyme inhibition. purified LDHA, NADH/diaphorase-resazurin fluorescence; hits give low values. activity change, % (values are at about 110 or 230 µM). 480,000 compounds, 0.15% hits. AID 1347041; in the data active = activity change below about -30%; inconclusive = mostly about -25% to -30%;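 also: plate controls were DMSO wells for no effect and wells without enzyme for full effect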
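Remaining NADH was detected by diaphorase (0.133 mg/mL) converting 37 µM resazurin to fluorescent resorufin, read at 0 and 20 minutes. The preceding 5-minute room-temperature reaction used 2 nM LDHA, 0.2 mM sodium pyruvate and 0.06 mM NADH at pH 7.4.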
Apoferritin bind – binds horse apoferritin like a general anesthetic | P02791 | apoferritin/1-aminoanthracene competitive binding, fluorescence | Potency, µM (titrated, usually from 77.5 µM), inactives show top-dose activity change, negative = displacement, hits mostly inhibitors | 350,000 compounds, 0.074% hits | AID 485281; also: potency is read from the fitted curve at half-maximal effect; % is scaled to controls: 0 for no effect and ±100 for the full control effect; nearly all actives have a fitted effect of over 20% in size
Target sequence (P02791 2-175 limits assumed): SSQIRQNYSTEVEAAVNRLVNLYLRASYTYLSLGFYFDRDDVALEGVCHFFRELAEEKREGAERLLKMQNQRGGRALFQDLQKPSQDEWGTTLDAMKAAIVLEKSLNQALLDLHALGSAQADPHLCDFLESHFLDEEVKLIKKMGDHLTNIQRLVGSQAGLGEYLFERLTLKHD
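Horse-spleen apoferritin (10 uM) in 50% saturated 1-aminoanthracene in PBS was incubated 10 min at room temperature with compound. Fluorescence (ex 380, em 535 nm) was normalized to free and bound 1-AMA, with concentration-response fitted by a four-parameter Hill equation.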
Epigenetic reg – epigenetic control regulation, reporter derepression | murine LDR cells, GFP reporter derepression, 30 h | Potency, µM (highest dose often 53.9 µM), for the others: at the highest dose GFP activation, most hits filed as activators | 280,000 compounds, 0.2% hits; also: potency is read from the fitted curve at half-maximal effect; % of control where 0% means no effect; nearly all actives have a fitted effect of over 60% in size
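GFP-positive cell count by laser-scanning cytometry (objects 20–120 um) after 30 h, 37 C compound exposure of murine LDR cells; reporter is CMV-GFP integrated at a silenced locus, inducible by HDAC or DNMT inhibitors.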
Vif-APOBEC3F blk – Vif-A3F binding inhibition | HeLa A3F-eYFP + Vif (tagged APOBEC3F with the HIV-1 protein that degrades it), YFP fluorescence increase | Potency, µM (top dose mostly 46.1 µM), for the others: at the highest dose activity, negative = active | 390,000 compounds, 0.2% hits | AID 602313; also: potency is read from the fitted curve at half-maximal effect; % of control where 0% means no effect; nearly all actives have a fitted effect of over 65% in size
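Fluorescence increase (Ex 488/Em 500-530) after overnight compound treatment at 37 deg C flags inhibition of Vif-driven A3F-eYFP loss in stable HeLa A3F-eYFP/Vif cells seeded overnight beforehand.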
Numbers without * were called inactive; ? = inconclusive; . = no result given; ! = not confirmed by another sample. Compounds with a hit are over-represented: about 0.49% of the library has one in this group of screens. Unless noted, calls follow the shape of the dose curve; as a rule, active = well fitted curve in the direction sought with a large enough effect; inconclusive = small, poorly fitted or top-dose-only effect, or another doubt; inactive = no such curve, though single readings can be large; an effect the other way counts as inactive or inconclusive.

SMILES	Vif-A3G inh	LDHA block	Apoferritin bind	Epigenetic reg	Vif-APOBEC3F blk
C=CC[C@]12CCc3ccccc3C1N(c1ccc(C(=O)OCC)cc1)C2=O (some centres not stated)	2%	-2	.	.	9%
COc1ccc(NC(=O)c2sc3nc4c(cc3c2N)CN(Cc2ccccc2)CC4)c(OC)c1	?	-1	-6%	7.1µM*	11µM*
Cc1cccc(CN2C(=O)c3ccccc3Sc3ccc(C(=O)NCCCN4CCOCC4)cc32)c1	0%	-1	-4%	2%	1%
O=C(Cn1ncc2c1-c1ccccc1OC2)Nc1cccc(Cl)c1	0%	-16	-22%	0%	0%
COC(=O)c1ccc(NC(=O)CN(CCc2ccccc2)S(=O)(=O)c2ccc(OC)cc2)cc1	8%	0	83%	-2%	2%
O=C(N/N=C/c1ccccc1)c1cc(=O)[nH]c2ccccc12	3%	-5	-15%	-1%	-2%
CCN1CCN(c2nc3ccccc3nc2C(C#N)S(=O)(=O)c2ccc(C)cc2)CC1 (configuration not stated)	1%	-3	-14%	0%	-17%
O=C(Nc1cccc(Cl)c1)C1CCN(c2ncnc3nc[nH]c23)CC1	.	-2	.	.	.
CC(=O)N/N=C/c1cc(C(C)(C)C)cc(/C=N/NC(C)=O)c1O	13µM*	5	67%	4%	22µM*
CCCC(=O)Nc1ccc2nc(SCC(=O)Nc3nccs3)sc2c1	-3%	-35*	-3%	-2%	6%
CCCCNC(=O)/C(=C\c1ccc([N+](=O)[O-])o1)NC(=O)c1ccccc1	-14%	-5	-16%	-1%	3%
Cc1ccc(Nc2c([N+](=O)[O-])ccc3nonc23)c(C)c1	1%	-3	3%	.	5%
CC(=O)N[C@@H](CC(C)C)C(=O)N[C@@H](CC(C)C)C(=O)N[C@H](C=O)CCCN=C(N)N	.	.	3%	.	.
CCOC(=O)/C=c1\s/c(=C\c2ccc3cc(OC)ccc3c2)c(=O)n1CC(=O)NCc1ccc2c(c1)OCO2	2%	-3	1%	7.9µM*	-3%
CCCC[C@@H](C=O)NC(=O)[C@H](CC(C)C)NC(=O)[C@H](CC(C)C)NC(C)=O	.	.	-6%	11µM*	.
Cc1cccc(NC(=O)CSc2nc(-c3cccs3)cc(C(F)(F)F)c2C#N)c1	-2%	-3	4%	14µM*	3%
Nc1nc(SCc2ccc(Cl)cc2)ns1	-1%	-3	50µM*	-3%	-6%
O=c1c2ccccc2sn1-c1ccccc1F	?	-52*	.	.	?
CC(C)c1ccc(OC(=O)c2cc(-c3ccccc3)on2)cc1	-3%	-10	14µM*	-3%	1%
CC1CCCCN1C(=O)CSc1nnc2c(n1)[nH]c1ccccc12 (configuration not stated)	2%	-5	-6%	.	9%
Cc1cnc(NC(=O)C(C)N2CCN(C)CC2)s1 (configuration not stated)	2%	-31*	-9%	-2%	0%
CCOC(=O)N1CCc2c(sc3c2c(=O)n(-c2ccc(CC)cc2)c(=O)n3CC(=O)c2ccc(F)cc2)C1	-3%	-15	-20%	2%	1%
CC(C)(C)c1ccc(Oc2nc3ccccn3c(=O)c2/C=C(\C#N)c2nc3ccccc3[nH]2)cc1	-5%	6	?	25µM*	?
O=C1c2cccc3c([N+](=O)[O-])ccc(c23)C(=O)N1c1ccc(Cl)cn1	8%	26	-13%	14µM*	?
COc1cc2cc(C3CC(c4ccco4)=NN3S(C)(=O)=O)c(Cl)nc2cc1OC (configuration not stated)	.	12	.	.	.
SMILES	Vif-A3G inh	LDHA block	Apoferritin bind	Epigenetic reg	Vif-APOBEC3F blk
Cc1ccc(CSc2nc(-c3ccc(C(C)(C)C)cc3)nc3cc(=O)[nH]n23)cc1	10µM*	4	?	-3%	2%
N=c1nc(-c2ccccc2)n(-c2ccccc2)s1	0%	-71*	.	.	.
Cc1ccc(-c2nc(-c3cc4cccc(OCc5cccc(F)c5)c4oc3=O)no2)cc1	-29%	-1	-14%	?	8.9µM*
COc1ccc(C(=O)N2CCN(C3CCN(Cc4ccccc4)CC3)CC2)cc1OC	2%	-40*	-8%	0%	-4%
CC(=O)Oc1ccc2cc(-c3ccccc3)c(=O)oc2c1	7%	-31*!	204%	-1%	7%
COc1ccc2nc(NC(=S)NC(=O)c3ccco3)sc2c1	0%	0	-8%	0%	10µM*
Cc1cccn2c(=O)c(/C=C(\C#N)c3nc4ccccc4[nH]3)c(Oc3ccc(C(C)(C)C)cc3)nc12	1%	7	?	?	-8%
COc1ccccc1OC(C(=O)NC1CC1)c1ccccc1 (configuration not stated)	.	-30*	.	.	.
O=C(O)c1cc(NC(=O)c2ccc3c(c2)C(=O)N(Cc2ccccc2)C3=O)cc(C(=O)O)c1	2%	-8	-3%	.	-7%
O=[N+]([O-])c1ccc(C(c2sc3nc(-c4ccco4)nn3c2O)N2CCN(c3cccc(Cl)c3)CC2)cc1 (configuration not stated)	2%	0	-22%	7%	-1%
Cc1cc(/C=C2\SC(=S)N(Cc3ccco3)C2=O)c(C)n1-c1ccccc1	?	-5	-13%	?	20µM*
CCCCN(C(=O)CNC(=O)c1ccco1)C(C(=O)NC1CCCCC1)c1ccc(OC)cc1OC (configuration not stated)	2%	-7	-14%	-2%	1%
CC(Cc1ccco1)NC(=O)c1ccc(Cl)c(S(C)(=O)=O)c1 (configuration not stated)	.	-37*	.	.	.
Nc1c(C(=O)c2ccccc2)sc2nsc(SCCN3CCOCC3)c12	?	-3	0%	?	3.5µM*
CCOc1ccc(NC(=O)c2sc3nc4c(cc3c2N)CN(Cc2ccccc2)CC4)cc1	-11%	-3	0%	16µM*	?
COc1ccc(NC(=O)N(C)[C@H]2C[C@H]3c4[nH]c5ccccc5c4CCN3C[C@H]2[C@H](C)O)cc1	-2%	-25	.	.	-1%
CCOC(=O)c1c(C)n(-c2ccccc2)c2ccc(O)cc12	-4%	-7	-9%	-1%	0%
CNC(=O)/C(C#N)=C/c1ccc(-c2ccc(Cl)cc2)o1	-2%	-4	-5%	2%	3%
N#C/C(=C\c1ccc(-c2ccccc2)o1)c1nc2ccccc2[nH]1	.	-7	.	.	.
N#Cc1ccccc1Sc1ccccc1C(=O)NCC(c1ccco1)N1CCCC1 (configuration not stated)	0%	-2	.	.	-16%
COC(=O)c1sc2nc(CSc3ccc(Br)cc3)[nH]c(=O)c2c1C	-4%	-2	-1%	7%	11µM*
CCN1CCc2c(sc(NC(=O)c3ccc(S(=O)(=O)N(C)c4ccccc4)cc3)c2C(=O)NC)C1	?	1	?	.	11µM*
COc1ccc(C(=O)CNc2ccccc2Br)cc1	-7%	4	-15%	.	-3%

Assay outcomes deposited in PubChem by National Center for Advancing Translational Sciences (NCATS).
